Design in all cases: species or system human, MV4-11 + K-562 + COLO205 + SK-N-BE2 + OVCAR-8
One assay deals with FLT3. As to conditions: read-out: apparent Kd, n = 1.
A further assay concerns FLT4. As to conditions: read-out: apparent Kd, n = 1.
The test system of a further assay is MAP3K1. As to conditions: read-out: apparent Kd; compound concentrations:100 nM and 1000 nM (sheet 'Samples'); n = 1.
The subject of a further assay is MAP4K5. As to conditions: read-out: apparent Kd, n = 1.
A further assay has as its system NUAK1. To be noted: read-out: apparent Kd; compound concentrations:100 nM and 1000 nM (sheet 'Samples'); n = 1.
The next assay concerns NUAK2. As to conditions: read-out: apparent Kd; compound concentrations:100 nM and 1000 nM (sheet 'Samples'); n = 1.
The subject of a further assay is SLK. As to conditions: read-out: apparent Kd; compound concentrations:100 nM and 1000 nM (sheet 'Samples'); n = 1.
The test system of a further assay is STK10. As to conditions: read-out: apparent Kd; compound concentrations:100 nM and 1000 nM (sheet 'Samples'); n = 1.
A further assay concerns LCK. To be noted: read-out: apparent Kd; compound concentrations: 100 nM and 1000 nM (sheet 'Samples'), CATDS: 8.5117028494468894E-2; n = 1.
The subject of the next assay is MAP4K1. To be noted: read-out: apparent Kd; compound concentrations: 100 nM and 1000 nM (sheet 'Samples'), CATDS: 0.115744032998791; n = 1.
For the next assay, the system named is MAP4K2. To be noted: read-out: apparent Kd; compound concentrations: 100 nM and 1000 nM (sheet 'Samples'), CATDS: 7.8376321207257696E-2; n = 1.
A further assay deals with MAP4K3. To be noted: read-out: apparent Kd; compound concentrations: 100 nM and 1000 nM (sheet 'Samples'), CATDS: 7.2653483868183794E-2; n = 1.
The subject of a further assay is RET. As to conditions: read-out: apparent Kd; compound concentrations: 100 nM and 1000 nM (sheet 'Samples'), CATDS: 0.14686027995557299; n = 1.
The next assay has as its system TNIK. As to conditions: read-out: apparent Kd; compound concentrations: 100 nM and 1000 nM (sheet 'Samples'), CATDS: 6.8078386206779196E-2; n = 1.
The next assay relates to TNK1. To be noted: read-out: apparent Kd; compound concentrations: 100 nM and 1000 nM (sheet 'Samples'), CATDS: 9.7568423036534901E-2; n = 1.
For the next assay, the system named is GSK3A. To be noted: read-out: apparent Kd; compound concentrations:100 nM and 1000 nM (sheet 'Samples'); n = 1.
The test system of the next assay is GSK3B. As to conditions: read-out: apparent Kd; compound concentrations: 100 nM and 1000 nM (sheet 'Samples'), CATDS: 0.16764618066406201; n = 1.
The subject of a further assay is MAP2K2. As to conditions: read-out: apparent Kd; compound concentrations:100 nM and 1000 nM (sheet 'Samples'); n = 1.
A further assay relates to RIOK2. As to conditions: read-out: apparent Kd; compound concentrations:100 nM and 1000 nM (sheet 'Samples'); n = 1.
Another assay relates to TGFBR2. To be noted: read-out: apparent Kd; compound concentrations:100 nM and 1000 nM (sheet 'Samples'); n = 1.
A further assay has as its system GAK. To be noted: read-out: apparent Kd; compound concentrations:100 nM and 1000 nM (sheet 'Samples'); n = 1.
Another assay relates to MAP2K5. As to conditions: read-out: apparent Kd; compound concentrations:100 nM and 1000 nM (sheet 'Samples'); n = 1.
Another assay has as its system SIK2. As to conditions: read-out: apparent Kd; compound concentrations:100 nM and 1000 nM (sheet 'Samples'); n = 1.
For a further assay, the system named is SIK3. As to conditions: read-out: apparent Kd; compound concentrations:100 nM and 1000 nM (sheet 'Samples'); n = 1.
A further assay has as its system ZAK. As to conditions: read-out: apparent Kd; compound concentrations:100 nM and 1000 nM (sheet 'Samples'); n = 1.
Where [1] appears, read: compound concentrations:100 nM and 1000 nM (sheet 'Samples').

The values that follow come from publication PMC11062922 (Nature Chemical Biology, 2023).

Like-named read-outs stand apart in the source and are kept apart here.

As to `C[C@@H](Oc1cc(-n2cnc3cc(-c4cnn(C)c4)ccc32)sc1C(N)=O)c1ccccc1Cl` [GSK580432A], the potency estimated from few doses is 1300 nM with FLT3 (setting [1]); 1610 nM with FLT4 (setting [1]); 129 nM with MAP3K1; 1040 nM in the assay with MAP4K5 (setting [1]); 598 nM with NUAK1; 525 nM with NUAK2. Moreover, the values for the potency estimated from few doses in the assay on SLK and with STK10 were 615 nM and 160 nM, respectively.

As to `CN(c1ccc(NC(=O)Nc2ccc(OC(F)(F)F)cc2)cc1)c1ccnc(Nc2cccc(S(N)(=O)=O)c2)n1` [GW806742X], the potency estimated from few doses is 336 nM with FLT3 (compound concentrations: 100 nM and 1000 nM (sheet 'Samples'), CATDS: 0.14801329572366401); 122 nM in the assay with FLT4 (compound concentrations: 100 nM and 1000 nM (sheet 'Samples'), CATDS: 0.285311181024344); 1110 nM in the assay on LCK; 536 nM in the assay with MAP4K1; 1420 nM in the assay on MAP4K2; 1830 nM in the assay with MAP4K3. The potency estimated from few doses in the assay on MAP4K5 (compound concentrations: 100 nM and 1000 nM (sheet 'Samples'), CATDS: 9.0249941941856496E-2) was 951 nM; in the assay with RET it was 340 nM; in the assay with TNIK, 2360 nM; in the assay with TNK1, 783 nM.

With `CC(C)c1ccc(Nc2nccc(-c3cnn4ncccc34)n2)cc1` [GW805758X], the potency estimated from few doses with FLT3 (setting [1]) was 1170 nM; in the assay on GSK3A it was 888 nM; in the assay with GSK3B, 1460 nM; in the assay on MAP2K2, 2020 nM; in the assay on RIOK2, 1700 nM; in the assay on TGFBR2, 2000 nM.

With `CNS(=O)(=O)c1ccc(N(C)C)c(Nc2ncnc3cc(OC)c(OC)cc23)c1` [GSK114], the potency estimated from few doses with GAK was 28.1 nM; in the assay with MAP2K5 it was 12.7 nM; in the assay with SIK2 it was 639 nM; in the assay on SIK3, 1350 nM; in the assay on ZAK it was 646 nM.
